This is one part of a sample in which hits are shown more often than they occur.
LmPK inhibitor = inhibitors of Leishmania mexicana pyruvate kinase; Potency, µM (series often up to 57.5 µM), actives largely listed as inhibitors; 0.37% of 290,000 active; Q27686; purified LmPK, Kinase-Glo ATP luminescence, 1 h
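Screened at intermediate enzyme activity to detect both inhibitors and activators: LmPK at 0.1 nM, with a 0.5 nM enzyme column as activation reference. PEP 0.5 mM, ADP 0.1 mM; ATP detected by luminescence after 1 h.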
CHX counter = affects cycloheximide protein synthesis inhibition readout, counter-screen; cell reporter, cycloheximide protein synthesis inhibition counterscreen; max response, %; 12% of 300,000 active; in the data active means max response mostly above about 13%, no sharp cut-off; inactive means mostly below about 14%; further: read at 38.3 µM for the half of the compounds with a filed dose
Shiga toxin inh = Shiga toxin inhibition; inhibition, % at 38.7 µM; 9.2% of 290,000 active; Vero cells, Shiga toxin protein synthesis inhibition reporter; in the data active means inhibition mostly above about 28%, no sharp cut-off; inactive means mostly below about 43%
Giardia FBPA inh = inhibitors of Giardia lamblia fructose-1,6-bisphosphate aldolase | 0.71% of 290,000 active | A8B2U2 | Potency, µM (series often up to 59.6 µM), actives largely listed as inhibitors | purified Giardia FBPA; further: nearly all actives have a fitted effect of over 55% in size
Target sequence (A8B2U2 whole entry, looked up): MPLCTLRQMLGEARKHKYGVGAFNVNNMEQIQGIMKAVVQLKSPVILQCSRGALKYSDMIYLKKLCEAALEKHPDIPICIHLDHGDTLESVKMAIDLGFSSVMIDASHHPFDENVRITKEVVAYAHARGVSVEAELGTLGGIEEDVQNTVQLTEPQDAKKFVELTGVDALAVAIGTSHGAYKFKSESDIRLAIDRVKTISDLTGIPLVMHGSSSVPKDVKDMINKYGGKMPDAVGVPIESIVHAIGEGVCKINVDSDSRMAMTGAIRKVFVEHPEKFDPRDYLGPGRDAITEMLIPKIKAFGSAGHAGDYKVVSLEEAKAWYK
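40 nM FBPA preincubated 10 min at RT with compound (up to 57.5 uM final), then substrate plus GAPDH/TPI/NAD/arsenate coupling and diaphorase/resazurin added. Fluorescence read after 20 min at RT, 525/598 nm.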
Sm TGR block = inhibitors of Schistosoma mansoni thioredoxin glutathione reductase. AID 485364. 3% of 360,000 active. purified TGR, DTNB reduction, TNB absorbance 405 nm. Potency, µM (titrated, usually from 114 µM), usual class: inhibitors. Q962Y6; further: nearly all actives have a fitted effect of over 60% in size
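TGR 20 nM + NADPH 100 uM (dispensed conc.), cpd preinc 15 min RT; start with NADPH (500 uM addition) then DTNB (15 mM addition). Kinetic TNB absorbance, 405 nm filter. Four-parameter Hill fit across titration.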
TbPYK inhibitor = T. brucei pyruvate kinase inhibition; Potency, µM (top dose mostly 76.8 µM), most hits filed as inhibitors; AID 624173; 0.12% of 410,000 active; TbPYK enzyme, Kinase-Glo Plus ATP luminescence, 45 min; Q57TT1; further: nearly all actives have a fitted effect of over 50% in size
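ADP (130 uM final) triggers the TbPYK reaction after compound addition; incubation is 45 min at room temperature. Kinase-Glo Plus is then added and luminescence imaged. Normalized data are fitted to concentration-effect curves.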
Large screens that a line does not name were inactive. Unless noted, the call rests on the fitted dose curve; in most records, active means well fitted curve in the direction sought with a large enough effect; inconclusive means small, poorly fitted or top-dose-only effect, or another doubt; inactive means no such curve, though single readings can be large; an effect the other way counts as inactive or inconclusive.

O=C(O)c1ccc2cc(-c3ccc(O)c(C45CC6CC(CC(C6)C4)C5)c3)ccc2c1	none (no result: LmPK inhibitor, CHX counter, Shiga toxin inh, Sm TGR block)
O=C(NCc1ccco1)c1cc2sccc2n1Cc1ccccc1	CHX counter 56.2, Shiga toxin inh 36.1
O=C(c1ccco1)N1CCN(Cc2c(Cl)cccc2Cl)CC1	CHX counter 21
Cc1[nH]c2ccccc2c1N=Nc1cc(C(=O)O)cc(C(=O)O)c1	none (no result: Sm TGR block)
COc1ccc(C(=O)N2CCC3(CC2)CN(c2ccccn2)C3)cc1	none (no result: LmPK inhibitor, CHX counter, Shiga toxin inh, Sm TGR block)
COc1ccc(CN(CC(=O)NC2CCCC2)C(=O)CN2C(=O)COc3ccccc32)cc1	none
C#CCOC(=O)Nc1cnccc1C(F)(F)F	none
CC(=O)n1cc([C@@H]2C=C(C(=O)NCc3ccccc3)O[C@H](OCc3ccc(CO)cc3)C2)c2ccccc21	Giardia FBPA inh inconclusive, Sm TGR block 50µM
O=C(Nc1ccc(Cn2ccnc2)cc1)c1cccc(C(F)(F)F)c1	none
Cc1ccc(OS(=O)(=O)c2ccccc2)c(/C=N/N=C2\NC(=O)C(C)S2)c1 (stereo not drawn)	CHX counter 12
N#Cc1ccsc1NC(=O)CSc1ncnc2ccccc12	CHX counter 15
CC(C)c1ccc(/C=N\NC(=O)c2ccc(Cn3cccn3)o2)cc1	CHX counter 54, Shiga toxin inh 71
CCN(CC)c1ccc(C2Nc3cccc4cccc(c34)N2)cc1	CHX counter 25
C/C(=N\NC(=O)c1ccc(Cn2cc(Br)cn2)o1)c1cccc(NC(=O)C(C)C)c1	CHX counter 20
S=C(NCc1ccco1)Nc1ccc(N2CCOCC2)cc1	CHX counter 20, Sm TGR block inconclusive
Cc1ccc2nc(COC(=O)CNC(=O)c3ccccc3)cn2c1	none (no result: LmPK inhibitor, CHX counter, Shiga toxin inh, Giardia FBPA inh)
Cc1ccccc1-c1noc(-c2cc(-c3ccc(F)cc3)n[nH]2)n1	none (no result: LmPK inhibitor, CHX counter, Shiga toxin inh, Giardia FBPA inh)
COc1cccc(-c2nnc(SCc3nc4ccccc4s3)n2C)c1	CHX counter 24
S=c1[nH]nc(Cc2cccs2)n1-c1ccccc1	LmPK inhibitor inconclusive, TbPYK inhibitor 8.9µM (no result: Giardia FBPA inh)
CCN(CC)Cc1ccc(Nc2ccnc3cc(Cl)ccc23)cc1O	none (no result: LmPK inhibitor, CHX counter, Shiga toxin inh, Sm TGR block, TbPYK inhibitor)
CCCCN=Cc1sc2ccc(OCC)cc2c1O	CHX counter 69, Shiga toxin inh 67
COc1cccc2cc(C(=O)OCc3ccccc3)c(=O)oc12	CHX counter 54.2, Shiga toxin inh 48.8
O=C(c1ccco1)N1CCN(Cc2csc(-c3ccccc3Cl)n2)CC1	CHX counter 50, Shiga toxin inh 83, Sm TGR block 50µM (no result: Giardia FBPA inh)
COc1ccc(/C=C/C(=O)Nc2ccccc2C(=O)N2CCCC2)cc1	Shiga toxin inh 53 (no result: TbPYK inhibitor)
CC1=Nc2ccccc2/C1=C/c1c(O)n(C)c(=O)[nH]c1=O	none (no result: Shiga toxin inh)
CC(C)NC(=O)c1cc2c(s1)CCCC2	CHX counter 18, Shiga toxin inh 44
O=C(Nc1cccc(-c2nnc(-c3ccccc3)o2)c1)C1CC1	none (no result: Sm TGR block)
CNC(=O)/C(C#N)=C/c1ccc(-c2ccccc2[N+](=O)[O-])o1	CHX counter 36.2, Giardia FBPA inh inconclusive (no result: Sm TGR block)
Cc1cc(C(=O)COC(=O)CC2Sc3ccccc3NC2=O)c(C)n1-c1ccc(Br)cc1 (stereo not drawn)	none
COc1ccc(NC(=O)c2csc(C)c2)cc1OC	CHX counter 25.3, Shiga toxin inh 30.4
COc1ccc(-c2csc(Nc3ncccc3C)n2)cc1OC	CHX counter 33.8, Shiga toxin inh 139.1
COc1ccc(N2CCN(C(=O)c3cn(C)c4ccc(S(=O)(=O)N(C)C5CCCCC5)cc4c3=O)CC2)cc1	none (no result: LmPK inhibitor, CHX counter, Shiga toxin inh, Giardia FBPA inh)
Cc1cc(C(=O)CCl)c(C)n1CCc1ccccc1	Giardia FBPA inh inconclusive, Sm TGR block 8.9µM
CCCc1ccc(-c2ccc(C(=O)Oc3ccc(OCC)cc3)cc2)nc1	none (no result: LmPK inhibitor, CHX counter, Shiga toxin inh, Giardia FBPA inh)
CN1N=C2c3ccccc3CCC2C1c1ccc(F)cc1 (stereo not drawn)	CHX counter 76, Shiga toxin inh 87
CCc1nnc(NS(=O)(=O)c2ccc(NC(=O)c3ccc(Br)cc3)cc2)s1	none (no result: Shiga toxin inh)
CCN(CC)CCCN=Cc1c(O)n(CCc2ccc(F)cc2)c(=O)[nH]c1=O	none
O=c1c(C=NCCN2CCNCC2)c(-c2ccccc2)[nH]n1-c1ccc([N+](=O)[O-])cc1	none (no result: TbPYK inhibitor)
Cc1ccc(-n2c(O)c(/C=C3/C(c4ccccc4)=Nc4ccccc43)c(=O)[nH]c2=O)cc1	CHX counter 29, Shiga toxin inh 63, Sm TGR block inconclusive
COCCNC(=S)N1CCN(c2nc3ccccc3s2)CC1	CHX counter 32, Sm TGR block inconclusive
CC(C)n1nnnc1SCC(=O)c1ccc2c(c1)OCCO2	CHX counter 36, Shiga toxin inh 42
O=C(CSc1ccccn1)N/N=C/c1cc([N+](=O)[O-])ccc1O	none
CCCOC(=O)c1cc(NC(=O)/C=C/c2ccccc2)ccc1O	CHX counter 17, Shiga toxin inh 74 (no result: TbPYK inhibitor)
COc1ccc(N/C=C/C(=O)c2ccccc2)cc1	TbPYK inhibitor inconclusive (no result: Shiga toxin inh)
Cc1cccc(Cn2c(=O)n(CC3CCC(C(=O)N4CCOCC4)CC3)c(=O)c3sccc32)c1 (stereo not drawn)	none (no result: LmPK inhibitor, CHX counter, Shiga toxin inh, Giardia FBPA inh)
COc1ccccc1CNC(=O)C1CCN(c2nc3ccc(Cl)cc3[nH]2)CC1	none (no result: LmPK inhibitor, CHX counter, Shiga toxin inh, Giardia FBPA inh)
CCc1nc2c(OCc3cccc(Cl)c3)cccn2c1N(C)C(=O)c1ccncc1	none (no result: LmPK inhibitor, CHX counter, Shiga toxin inh, Giardia FBPA inh, Sm TGR block)
NC(=O)NNc1ccccc1	none (no result: LmPK inhibitor, Sm TGR block)
CCC(C)c1ccc(NC(=O)C2CCCN(c3ncccn3)C2)cc1 (stereo not drawn)	CHX counter 33, Shiga toxin inh 50 (no result: TbPYK inhibitor)
Cn1c(-c2ccc([N+](=O)[O-])cc2)nc2ccccc21	none (no result: Sm TGR block)
CCOC(=O)CC1=C(C(=O)OCC)C(c2cccs2)C(C#N)=C(N)O1 (stereo not drawn)	none
COc1cccc(OCCOc2ccc(/C=C3/SC(=S)NC3=O)cc2)c1	none
COc1ccc(CC(=O)Nc2cccc(-c3nnc(-c4cccc(C)c4)o3)c2)cc1OC	CHX counter 46, Shiga toxin inh 52
Cc1ccccc1-n1sc2cc(F)ccc2c1=O	Giardia FBPA inh inconclusive, TbPYK inhibitor 8.91µM
COc1ccc(-c2oc3cccnc3c2/C=C/c2ccc(OC)c(OC)c2)cc1	CHX counter 9.9, Sm TGR block inconclusive
CC(C)OC(=O)C1OC1(C)c1ccccc1 (stereo not drawn)	none (no result: LmPK inhibitor, CHX counter, Shiga toxin inh, Giardia FBPA inh, Sm TGR block)
O=C(Nc1ccccc1)N1CCC(C(=O)N2CCCC(C(F)(F)F)C2)CC1 (stereo not drawn)	none (no result: Giardia FBPA inh)
COc1ccccc1Nc1nc(-c2cccc([N+](=O)[O-])c2)cs1	CHX counter 47
